Most compounds without a hit are left out; they make up all but 2.8% or so of the library.
POLH inh: inhibitors of human DNA polymerase eta; 1.2% of 390,000 active; recombinant Pol eta, fluorescent DNA replication assay; Potency, µM (top dose mostly 114 µM), for the others: at the top dose activity change, negative = inhibition, usual class: inhibitors; further: potency means the concentration at half of the fitted maximal effect; on the % scale 0 is the no-effect control and ±100 the full control effect
Target sequence (Q9Y253 whole entry, looked up): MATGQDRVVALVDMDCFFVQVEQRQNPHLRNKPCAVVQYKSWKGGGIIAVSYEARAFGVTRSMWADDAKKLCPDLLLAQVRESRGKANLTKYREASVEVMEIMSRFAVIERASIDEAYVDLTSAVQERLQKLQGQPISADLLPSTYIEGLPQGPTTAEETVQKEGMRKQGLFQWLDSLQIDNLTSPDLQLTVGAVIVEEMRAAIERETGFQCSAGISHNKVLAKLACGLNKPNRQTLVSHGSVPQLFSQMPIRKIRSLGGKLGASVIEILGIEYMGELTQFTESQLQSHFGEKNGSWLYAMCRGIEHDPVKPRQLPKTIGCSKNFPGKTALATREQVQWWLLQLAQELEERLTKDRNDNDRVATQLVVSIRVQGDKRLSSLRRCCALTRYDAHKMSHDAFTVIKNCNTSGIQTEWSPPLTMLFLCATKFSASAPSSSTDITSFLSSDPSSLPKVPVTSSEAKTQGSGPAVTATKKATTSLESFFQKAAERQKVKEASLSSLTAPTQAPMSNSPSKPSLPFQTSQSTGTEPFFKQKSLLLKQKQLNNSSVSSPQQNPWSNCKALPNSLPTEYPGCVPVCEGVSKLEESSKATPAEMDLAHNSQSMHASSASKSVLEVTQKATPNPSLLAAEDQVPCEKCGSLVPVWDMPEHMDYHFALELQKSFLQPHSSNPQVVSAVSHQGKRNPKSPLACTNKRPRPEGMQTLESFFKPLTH
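Pol eta at 10 nM preincubated with compounds 15 min at room temperature; reaction started with fluorescent substrate (50 nM final) and read kinetically at 0 and 10 min.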
POLB inh: blocks human DNA polymerase beta activity; Pol beta primer extension/strand displacement, fluorescence kinetic; Potency, µM (titrated, usually from 114 µM), inactives show top-dose activity change, negative = inhibition, actives largely listed as inhibitors; 1.3% of 340,000 active; P06746; further: potency means the concentration at half of the fitted maximal effect; on the % scale 0 is the no-effect control and ±100 the full control effect
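Pol beta (10 nM) and compounds were preincubated 15 min at room temperature, then 50 nM substrate (final) started primer extension/strand displacement. Reads were taken at 0 and 10 min; concentration-response data were fitted to a four-parameter Hill equation.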
Pol kappa inh: DNA polymerase kappa (human) inhibition; Potency, µM (titrated, usually from 107 µM), inactives show top-dose activity, negative = inhibition, actives largely listed as inhibitors; Q9UBT6; purified Pol kappa, fluorescent DNA synthesis assay, 10 min; 0.53% of 400,000 active; AID 588579; further: potency means the concentration at half of the fitted maximal effect; on the % scale 0 is the no-effect control and ±100 the full control effect
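Kinetic fluorescence screen: compound preincubated 15 min RT with 10 nM enzyme; 50 nM substrate (final) initiates; reads at 0/10 min.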
WRN inhibitor: WRN helicase (human) inhibition; Q14191; WRN helicase unwinding, fluorescent forked duplex, kinetic; Potency, µM (series often up to 114 µM), without a hit: at the top dose activity change, negative = inhibition, hits mostly inhibitors; 0.46% of 360,000 active; further: potency means the concentration at half of the fitted maximal effect; on the % scale 0 is the no-effect control and ±100 the full control effect; nearly all actives have a fitted effect of over 55% in size
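Screening of the MLSMR collection measured strand separation of a quenched forked DNA duplex (100 nM) by 20 nM WRN with 2 mM ATP, all final. Compounds were preincubated with enzyme 15 min at room temperature.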
POLI inh: DNA polymerase iota (human) inhibition; Pol iota fluorescent replication assay, 10 min; Potency, µM (titrated, usually from 115 µM), inactives show at the top dose activity, negative = inhibition, most hits filed as inhibitors; Q9UNA4; 1% of 390,000 active; further: potency means the concentration at half of the fitted maximal effect
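Pol iota at 10 nM preincubated 15 min with compounds at room temperature; reaction started with fluorescent substrate, 50 nM final. Fluorescence read kinetically at 0 and 10 min; buffer-only wells as negative control.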
PI5P4Ka inh: blocks human PI5P4K alpha kinase activity | PI5P4Kalpha enzyme, ADP-Glo luminescence, 60 min; hits give low values | max response, % | 1.2% of 330,000 active | AID 652105; active means max response of -50% or lower; inconclusive means between -30% and -50%; inactive means -30% or higher; further: value at the top dose of about 77 µM; on the % scale 0 is the no-effect control and ±100 the full control effect
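qHTS, 1536-well: enzyme/substrate mix, compound by pin tool, 5 microM ATP final; RT 60 min; ADP-Glo reagents 1 (45 min) then 2 (30 min); luminescence.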
* marks the source's active call; other numbers are inactive results; ? = inconclusive; · = not tested or not shown; [ ] = dose if it differs, or a comment. Unless noted, the call rests on the fitted dose curve; in most records, active means well fitted curve in the direction sought with a large enough effect; inconclusive means small, poorly fitted or top-dose-only effect, or another doubt; inactive means no such curve, though single readings can be large; an effect the other way counts as inactive or inconclusive.

SMILES | POLH inh | POLB inh | Pol kappa inh | WRN inhibitor | POLI inh | PI5P4Ka inh
CCCCOc1ccc(C(=O)NCCc2csc(-c3ccc(OC)cc3)n2)cc1 | 1% | -18% | -6%[60.1 µM] | · | ? | ·
O=c1c2ccccc2nc(CSc2ncnc3nc[nH]c23)n1-c1ccccc1Cl | -2% | 40µM* | -12% | -8% | -16% | -21
CC(=O)Nc1ccc(C=C2C(=O)NC(=O)NC2=O)cc1 | -5% | · | -14% | ? | -14% | ?
O=C1c2ccccc2C(=O)N1SC1CCCCC1 | -11% | 2% | 10% | 50µM* | ? | 1
C=CCNC(=S)/N=C/c1c(O)[nH]c(=O)[nH]c1=O | 4% | 0% | -25% | -27%[57.1 µM] | 7% | -52*
CCc1ccc(NC(=O)Cn2c(=O)oc3cc(S(=O)(=O)NCc4ccccc4)ccc32)cc1 | -9% | 20µM* | -31% | · | -13% | ·
Cc1noc(C)c1NC(=O)Nc1cccc2c1O[C@H](CN(C)C(=O)NC1CCCCC1)[C@@H](C)CN([C@H](C)CO)C2=O | -22% | · | -1% | -8% | 27% | 0
COc1ccc(-n2c(O)c(/C=C3\C=Nc4ccccc43)c(=O)[nH]c2=O)cc1 | ? | -21% | -5% | 0% | ? | -5
CN(C)[C@@H]1C(=O)C(C(N)=O)=C(O)[C@]2(O)C(=O)C3=C(O)c4c(O)cccc4[C@@](C)(O)[C@H]3[C@H](O)[C@@H]12 | · | · | 4.7µM* | · | · | ·
CC/C(=N\NC(=O)c1ccccc1)c1c(O)n(Cc2ccccc2)c(=O)[nH]c1=O | -7% | 1% | -7% | -15% | 0% | -85*
Cc1ccc(N2C(=O)/C(=C/N3CCN(C(=O)c4ccco4)CC3)C(=O)NC2=S)cc1C | -8% | -1% | -8% | ? | 18µM* | -27
CCc1ccc(-n2c(O)c(/C=N/N3CCCCC3c3cccnc3)c(=O)[nH]c2=O)cc1 (stereo not given) | 1% | -12% | 2%[60.1 µM] | -7% | 18% | 4
c1cc(CN2CC3(CCNCC3)C2)ccn1 | · | · | -4%[60.1 µM] | · | · | ·
Cc1ccccc1-n1c(O)c(/C=N/NC(=O)c2ccccc2O)c(=O)[nH]c1=S | -19% | 11% | -25% | -11% | ? | -69*
C[C@@H]1O[C@H](C[N+](C)(C)C)C[C@@H]1O | · | · | 1%[19.4 µM] | · | · | ·
CCOC(=O)c1ccccc1NC(=O)c1c(O)[nH]c(=S)[nH]c1=O | -7% | · | 7% | 9% | 30% | -23
CN(C)c1ccc(/C=C2/C(=O)NC(=O)N(CCc3ccc(F)cc3)C2=O)cc1 | 1% | 13% | 0% | -3% | -16% | ?
O=C=NCCCCN=C=O | · | · | -1%[60.1 µM] | · | · | ·
CN(C)c1ccc(C=C2C(=O)NC(=S)NC2=O)cc1 | -17% | · | -25% | 35µM* | 50% | -72*
O=C1NC(=O)C(=Cc2csc3ccccc23)C(=O)N1 | 8% | 11% | -3% | -18% | ? | -73*
COC1C(OC(=O)c2ccc(C)[nH]2)C(O)C(Oc2ccc3c(O)c(NC(=O)c4ccc(O)c(CC=C(C)C)c4)c(=O)oc3c2Cl)OC1(C)C (stereo not given) | ? | 45µM* | -17% | -32% | -22% | ?
O=C(Oc1ccc(N2C(=O)C3C4CCC(C4)C3C2=O)cc1)c1ccco1 (stereo not given) | -2% | 3% | -2% | -1% | 22% | -1
CN1C2CCCC1CC(=O)C2 | · | · | 16%[60.1 µM] | · | · | ·
C=CCN1C(=O)/C(=C/c2ccc(N3CCOCC3)o2)C(=O)NC1=S | -17% | ? | -18% | -12% | ? | -8
COCCNC(=O)c1c(NC(=O)c2ccc(Br)o2)n(Cc2ccccc2)c2nc3ccccc3nc12 | -19% | -2% | -10% | -19% | ? | 0
SMILES | POLH inh | POLB inh | Pol kappa inh | WRN inhibitor | POLI inh | PI5P4Ka inh
Cc1ccc(N2C(=O)NC(=O)/C(=C\c3cn(CC(=O)O)c4ccccc34)C2=O)cc1 | ? | 0% | -3% | -10%[11.6 µM] | 32µM* | -5
CC#C[C@]1(O)CC[C@H]2C3C=C(C)C4=CC(=O)C=C[C@]4(C)[C@H]3[C@@H](O)C[C@@]21C (stereo not given in full) | · | · | 10%[60.1 µM] | · | · | ·
Fc1ccc(-c2nc3c(-c4ccc(F)cc4)cnn3cc2CCN2CCOCC2)cc1 | -4% | ? | -7% | -8% | -12% | -3
O=C(O)CCC(CP(=O)(O)O)C(=O)O (stereo not given) | · | · | 11%[60.1 µM] | · | · | ·
Cc1cc(N2CCCC2)ccc1C=C(C#N)C#N | -30% | -23% | 6% | ? | 33% | -1
CC(C)CN(CC(C)C)c1ccc(C=C2C(=O)NC(=S)NC2=O)cc1[N+](=O)[O-] | 25µM* | 50µM* | ? | 56µM* | 18µM* | -101*
Oc1cc2c(cc1O)[C@H]1c3ccccc3CN[C@H]1CC2 | · | · | 3%[19.4 µM] | · | · | ·
O=C1NC(=O)C(=Cc2coc3ccccc3c2=O)C(=O)N1 | -7% | 2% | -4% | -2% | 10% | -77*
O=C(N[C@@H]1CN2CCC1CC2)c1cc(Cl)cc2[nH]cnc12 | · | · | 15%[60.1 µM] | · | · | ·
COc1cc2c(cc1OC)-c1c3c(cc4c1[C@@H](C2)N(C)CC4)OCO3 | -11% | ? | -42% | ? | 2.8µM* | -3
CC(=O)C1=C(O)[C@@H]2[C@@H]3c4c[nH]c5cccc(c45)C[C@@H]3C(C)(C)N2C1=O | · | · | -9%[19.4 µM] | · | · | ·
O=C(N/N=C/c1c(O)n(CCC2=CCCCC2)c(=O)[nH]c1=O)c1ccccc1 | -12% | 0% | -7% | -29% | 2% | -60*
O=C1NC(=O)C(=Cc2ccc(OCCOc3ccc([N+](=O)[O-])cc3)cc2)C(=O)N1 | 79µM* | ? | -34% | -28%[11.6 µM] | ? | -63*
O=C(CSc1nnc(NC(=O)c2ccccc2[N+](=O)[O-])s1)NCc1ccco1 | ? | -10% | -25% | -17% | ? | -10
COc1cc2c(cc1O)[C@@H]1Cc3ccc(OC)c(O)c3CN1CC2 | ? | · | -5% | 16% | 10µM* | -2
CCCCCn1c(NC(=O)c2ccco2)c(C(=O)OCC)c2nc3ccccc3nc21 | 22µM* | -8% | -18% | ? | 1.4µM* | 2
O=C1NC(=S)NC(=O)C1=Cc1ccc(OCC(=O)N2CCCC2)cc1 | ? | 50µM* | -34% | -7% | ? | -54*
CC1=NNC(=O)C1Br (stereo not given) | -5% | · | -13% | 28µM* | 28µM* | -14

Screens: PubChem, National Center for Advancing Translational Sciences (NCATS)
